Records with an inconclusive call do not appear. Activity calls are given as the source filed them. How the source made its calls, unless noted: active means hit-call score of the fitted dose curve at least 0.9, where 1 is the maximum; inactive means score below 0.9.
Legend:
[1] = target: Glucocorticoid receptor (Homo sapiens) (UniProt P04150); assay: ATG_GR_TRANS: Attagene TRANS-FACTORIAL HepG2 Assay for human Glucocorticoid Receptor (GR) (AID 2282978; active means hit-call score of the fitted dose curve at least 0.9, where 1 is the maximum;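 further: activators score as hits since higher reporter transcript over DMSO is fitted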); conditions: HepG2 Attagene TRANS GR reporter, mRNA transcription
Sequence of Glucocorticoid receptor (Homo sapiens) (P04150 whole entry, looked up, the tested form may be a part): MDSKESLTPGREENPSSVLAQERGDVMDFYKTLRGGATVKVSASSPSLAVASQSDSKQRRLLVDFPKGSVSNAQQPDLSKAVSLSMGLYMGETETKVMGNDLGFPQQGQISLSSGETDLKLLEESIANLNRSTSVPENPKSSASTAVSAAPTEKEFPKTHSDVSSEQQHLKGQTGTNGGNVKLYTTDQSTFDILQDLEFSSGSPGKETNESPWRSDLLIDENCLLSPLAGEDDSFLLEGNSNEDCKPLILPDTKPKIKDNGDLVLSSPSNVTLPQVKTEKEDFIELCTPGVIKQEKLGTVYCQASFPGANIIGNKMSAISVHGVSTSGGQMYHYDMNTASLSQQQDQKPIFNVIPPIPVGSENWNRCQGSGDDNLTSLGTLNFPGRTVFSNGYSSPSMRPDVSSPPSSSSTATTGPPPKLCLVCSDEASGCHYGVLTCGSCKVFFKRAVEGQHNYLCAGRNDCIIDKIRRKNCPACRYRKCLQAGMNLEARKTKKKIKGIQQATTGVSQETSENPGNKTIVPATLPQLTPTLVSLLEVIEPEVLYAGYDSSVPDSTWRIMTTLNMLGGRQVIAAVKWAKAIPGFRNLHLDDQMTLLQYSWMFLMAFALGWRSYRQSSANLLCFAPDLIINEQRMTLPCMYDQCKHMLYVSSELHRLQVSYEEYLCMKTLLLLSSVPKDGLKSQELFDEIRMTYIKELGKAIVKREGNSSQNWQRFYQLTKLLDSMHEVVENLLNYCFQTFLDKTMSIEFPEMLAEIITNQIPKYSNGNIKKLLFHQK
Summary of the method: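 Fluorescent capillary-electrophoresis quantitation of reporter mRNA is the readout, taken 24 h after dosing human HepG2 cells carrying transiently transfected GAL4-UAS reporter units activated by chimeric NR-GAL4 fusions; activity scored as induction over DMSO.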

[2] = target: Bile acid receptor (Homo sapiens) (UniProt Q96RI1); assay: ATG_FXR_TRANS: Attagene TRANS-FACTORIAL HepG2 Assay for Farnesoid X Receptor (FXR) (AID 2282979; active means hit-call score of the fitted dose curve at least 0.9, where 1 is the maximum;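 further: hits raise reporter mRNA above DMSO so AC50 marks FXR activation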); conditions: HepG2 Attagene TRANS FXR-GAL4 reporter transcription
Summary of the method: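 Transient transfection of HepG2 with multiplexed GAL4-UAS reporter units; exogenous FXR-GAL4 chimera. Dose 24 h → TriZol RNA → oligo(dT) RT → PCR, 6-FAM primer extension, HpaI cut → CE. Gain vs DMSO.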

[3] = target: Oxysterols receptor LXR-alpha (Homo sapiens) (UniProt Q13133); assay: ATG_LXRa_TRANS: Attagene TRANS-FACTORIAL HepG2 Assay for human Liver X Receptor alpha (LXRa) (AID 2282980; active means hit-call score of the fitted dose curve at least 0.9, where 1 is the maximum); conditions: HepG2 Attagene TRANS reporter, LXRa transactivation
Sequence of Oxysterols receptor LXR-alpha (Homo sapiens) (Q13133 whole entry, looked up, the tested form may be a part): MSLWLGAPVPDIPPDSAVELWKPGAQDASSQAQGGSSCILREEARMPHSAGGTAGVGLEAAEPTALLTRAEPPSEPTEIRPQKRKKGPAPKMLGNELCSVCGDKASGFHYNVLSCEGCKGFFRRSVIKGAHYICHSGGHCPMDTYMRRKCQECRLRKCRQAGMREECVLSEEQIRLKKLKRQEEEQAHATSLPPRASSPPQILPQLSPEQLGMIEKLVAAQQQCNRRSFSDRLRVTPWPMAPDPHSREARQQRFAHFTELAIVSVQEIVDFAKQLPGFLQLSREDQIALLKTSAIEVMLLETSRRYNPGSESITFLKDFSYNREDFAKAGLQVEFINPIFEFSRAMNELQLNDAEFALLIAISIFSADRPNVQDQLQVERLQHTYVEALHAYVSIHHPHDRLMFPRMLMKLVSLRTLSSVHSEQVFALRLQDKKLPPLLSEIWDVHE
Summary of the method: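 Transfect HepG2 with GAL4-UAS multiplex reporter constructs (TRANS format, chimeric receptor-GAL4); treat 24 h; extract RNA, reverse-transcribe, PCR-amplify, FAM-label, HpaI-digest; resolve fragments by capillary electrophoresis. Upward response vs DMSO.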

[4] = target: Oxysterols receptor LXR-beta (Homo sapiens) (UniProt P55055); assay: ATG_LXRb_TRANS: Attagene TRANS-FACTORIAL HepG2 Assay for human Liver X Receptor beta (LXRb) (AID 2282981; active means hit-call score of the fitted dose curve at least 0.9, where 1 is the maximum); conditions: HepG2 Attagene TRANS GAL4-LXRb reporter, mRNA
Sequence of Oxysterols receptor LXR-beta (Homo sapiens) (P55055 whole entry, looked up, the tested form may be a part): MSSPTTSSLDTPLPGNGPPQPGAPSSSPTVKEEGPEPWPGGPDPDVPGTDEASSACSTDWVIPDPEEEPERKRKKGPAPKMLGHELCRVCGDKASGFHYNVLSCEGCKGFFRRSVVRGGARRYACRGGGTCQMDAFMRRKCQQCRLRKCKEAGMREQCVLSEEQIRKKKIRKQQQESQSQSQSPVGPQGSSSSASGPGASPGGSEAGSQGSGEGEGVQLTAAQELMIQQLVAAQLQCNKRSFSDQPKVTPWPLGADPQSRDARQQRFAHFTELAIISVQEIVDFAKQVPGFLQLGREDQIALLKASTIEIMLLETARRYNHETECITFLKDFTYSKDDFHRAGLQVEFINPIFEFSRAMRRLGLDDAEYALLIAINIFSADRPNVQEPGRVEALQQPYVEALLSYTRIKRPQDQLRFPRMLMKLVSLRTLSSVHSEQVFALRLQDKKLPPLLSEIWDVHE
Summary of the method: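 Liver-derived HepG2 cells transfected with Gal4-responsive reporters were dosed for 24 h. Activation was scored as rise in reporter mRNA, by RT-PCR and capillary electrophoresis, above DMSO baseline.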

[5] = target: Hepatocyte nuclear factor 4-alpha (Homo sapiens) (UniProt P41235); assay: ATG_HNF4a_TRANS: Attagene TRANS-FACTORIAL HepG2 Assay for human Hepatocyte Nuclear Factor 4 alpha (HNF4a) (AID 2282982; active means hit-call score of the fitted dose curve at least 0.9, where 1 is the maximum); conditions: HepG2 HNF4a transactivation reporter, mRNA readout
Sequence of Hepatocyte nuclear factor 4-alpha (Homo sapiens) (P41235 whole entry, looked up, the tested form may be a part): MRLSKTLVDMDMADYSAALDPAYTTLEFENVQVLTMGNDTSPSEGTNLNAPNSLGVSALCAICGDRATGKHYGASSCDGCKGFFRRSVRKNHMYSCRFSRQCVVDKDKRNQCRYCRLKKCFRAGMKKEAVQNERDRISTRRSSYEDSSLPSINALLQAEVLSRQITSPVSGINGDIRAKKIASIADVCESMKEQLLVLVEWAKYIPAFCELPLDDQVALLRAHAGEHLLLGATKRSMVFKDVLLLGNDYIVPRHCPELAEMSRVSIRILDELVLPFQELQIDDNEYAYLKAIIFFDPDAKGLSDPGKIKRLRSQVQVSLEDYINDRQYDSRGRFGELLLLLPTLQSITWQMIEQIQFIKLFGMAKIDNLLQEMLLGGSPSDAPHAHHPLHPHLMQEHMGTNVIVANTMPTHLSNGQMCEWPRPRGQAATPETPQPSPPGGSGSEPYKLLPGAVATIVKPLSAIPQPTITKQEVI
Summary of the method: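 Using HepG2 liver cells transfected with GAL4-UAS reporter units, chemical-induced mRNA increases were assessed after 24 hours. Fluorescent RT-PCR fragments were separated by capillary electrophoresis and compared with DMSO negative controls.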

[6] = ATG_M_06_TRANS: Attagene TRANS-FACTORIAL HepG2 Assay for M06 Transcription Factor (Internal Marker) (AID 2282983; active means hit-call score of the fitted dose curve at least 0.9, where 1 is the maximum); conditions: HepG2 Attagene TRANS M06 internal marker reporter
Summary of the method: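 Background control endpoint: reporter mRNA from transiently transfected HepG2 after 24 h dosing, detected by RT-PCR with capillary electrophoresis fluorescence. Analysed for gain versus DMSO.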

[7] = target: Transcriptional activator Myb (Homo sapiens) (UniProt P10242); assay: ATG_Myb_CIS: Attagene CIS-FACTORIAL HepG2 Assay for human Myeloblastosis (Myb) Proto-Oncogene Transcription Factor (AID 2282986); conditions: HepG2 Attagene CIS-FACTORIAL Myb reporter transcription; actives raise or lower the signal
Sequence of Transcriptional activator Myb (Homo sapiens) (P10242 whole entry, looked up): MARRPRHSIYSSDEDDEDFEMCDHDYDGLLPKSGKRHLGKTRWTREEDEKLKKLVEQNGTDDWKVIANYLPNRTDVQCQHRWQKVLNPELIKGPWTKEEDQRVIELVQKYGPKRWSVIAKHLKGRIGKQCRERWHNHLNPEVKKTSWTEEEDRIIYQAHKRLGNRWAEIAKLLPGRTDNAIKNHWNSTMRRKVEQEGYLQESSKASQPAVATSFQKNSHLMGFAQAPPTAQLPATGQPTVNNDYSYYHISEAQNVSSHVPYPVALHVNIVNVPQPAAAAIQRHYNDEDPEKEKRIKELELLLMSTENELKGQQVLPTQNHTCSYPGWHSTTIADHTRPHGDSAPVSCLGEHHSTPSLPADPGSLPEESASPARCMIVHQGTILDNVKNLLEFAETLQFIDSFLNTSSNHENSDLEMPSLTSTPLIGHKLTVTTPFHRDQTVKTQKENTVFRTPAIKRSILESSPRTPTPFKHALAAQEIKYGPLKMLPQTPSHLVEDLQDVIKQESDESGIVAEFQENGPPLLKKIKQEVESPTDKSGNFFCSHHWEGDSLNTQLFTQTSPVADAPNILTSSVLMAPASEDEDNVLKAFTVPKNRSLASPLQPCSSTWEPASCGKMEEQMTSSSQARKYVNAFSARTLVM
Summary of the method: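 Reporter transcript levels, quantified by fluorescent RT-PCR and capillary electrophoresis, serve as the read-out. Transfected HepG2 cells carrying cis-promoter reporter units are dosed for 24 hours, and curves are fitted bidirectionally against DMSO controls.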

[8] = target: Nuclear respiratory factor 1 (Homo sapiens) (UniProt Q16656); assay: ATG_NRF1_CIS: Attagene CIS-FACTORIAL HepG2 Assay for human Nuclear Respiratory Factor 1 (NRF1) Orphan Gene (AID 2282987); conditions: HepG2 NRF1 cis-element reporter, Attagene multiplex; actives raise or lower the signal
Sequence of Nuclear respiratory factor 1 (Homo sapiens) (Q16656 whole entry, looked up): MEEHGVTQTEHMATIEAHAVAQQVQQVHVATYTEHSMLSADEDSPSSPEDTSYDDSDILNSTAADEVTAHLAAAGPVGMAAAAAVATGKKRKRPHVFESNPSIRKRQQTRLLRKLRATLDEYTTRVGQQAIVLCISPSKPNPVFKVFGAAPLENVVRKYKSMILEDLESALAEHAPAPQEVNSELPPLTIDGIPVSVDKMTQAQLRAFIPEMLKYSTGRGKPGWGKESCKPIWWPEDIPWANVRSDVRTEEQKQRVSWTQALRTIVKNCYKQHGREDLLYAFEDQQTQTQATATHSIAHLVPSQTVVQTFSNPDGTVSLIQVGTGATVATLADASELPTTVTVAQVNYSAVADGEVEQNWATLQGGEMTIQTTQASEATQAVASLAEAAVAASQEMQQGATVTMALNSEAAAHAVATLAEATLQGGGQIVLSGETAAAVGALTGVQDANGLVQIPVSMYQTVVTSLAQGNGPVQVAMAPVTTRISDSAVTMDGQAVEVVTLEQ
Summary of the method: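 Multiplexed cis-reporter assay, HepG2 cells, 24 h treatment. Total RNA → oligo(dT) RT → PCR with reporter-specific primers → 6-FAM primer extension → HpaI cut → CE. Bidirectional fit vs DMSO.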

[9] = ATG_NFI_CIS: Attagene CIS-FACTORIAL HepG2 Assay for human Nuclear Factor I (NFI) (AID 2282989); conditions: HepG2 cis-regulatory reporter, NFI response element transcription; actives raise or lower the signal
Summary of the method: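 HepG2 cells transiently transfected with cis-element-driven multiplexed reporter transcription units, dosed for 24 h. Reporter mRNA quantified by RT-PCR, fluorescent labelling, HpaI digestion and capillary electrophoresis; bidirectional fit versus DMSO baseline.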

[10] = target: Myc proto-oncogene protein (Homo sapiens) (UniProt P01106); assay: ATG_Myc_CIS: Attagene CIS-FACTORIAL HepG2 Assay for human Myelocytomatosis (Myc) Proto-Oncogene Transcription Factor (AID 2282990); conditions: HepG2, Attagene cis-reporter transcription factor activity; actives raise or lower the signal
Sequence of Myc proto-oncogene protein (Homo sapiens) (P01106 whole entry, looked up): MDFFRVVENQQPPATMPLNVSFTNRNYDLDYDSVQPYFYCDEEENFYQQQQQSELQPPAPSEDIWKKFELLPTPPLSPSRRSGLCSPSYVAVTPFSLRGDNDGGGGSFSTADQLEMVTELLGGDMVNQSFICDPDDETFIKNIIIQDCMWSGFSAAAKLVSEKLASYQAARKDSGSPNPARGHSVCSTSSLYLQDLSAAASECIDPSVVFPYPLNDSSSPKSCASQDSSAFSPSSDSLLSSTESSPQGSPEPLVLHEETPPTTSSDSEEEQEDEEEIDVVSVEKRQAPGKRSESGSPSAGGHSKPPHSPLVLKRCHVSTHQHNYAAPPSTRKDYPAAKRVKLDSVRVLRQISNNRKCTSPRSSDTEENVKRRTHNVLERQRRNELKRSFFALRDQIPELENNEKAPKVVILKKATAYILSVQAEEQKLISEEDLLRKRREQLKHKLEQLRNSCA
Summary of the method: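 Multiplexed cis-reporter transcription in HepG2 cells after 24 h chemical treatment. Reporter mRNA measured by RT-PCR and capillary electrophoresis fluorescence; activity fitted bidirectionally against DMSO control.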

[11] = ATG_NF_kB_CIS: Attagene CIS-FACTORIAL HepG2 Assay for human Nuclear Factor Kappa B (NF-kB) (AID 2282991); conditions: HepG2 Attagene cis-factorial NF-kB reporter mRNA; actives raise or lower the signal
Summary of the method: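 Transient MRTU transfection of human HepG2 liver cells → 24 h chemical exposure → total RNA, oligo(dT) RT → PCR, 6-FAM primer extension, HpaI digest 2 h 37 C → CE fragment analysis. Bidirectional fitting, DMSO negative control.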

[12] = ATG_NRF2_ARE_CIS: Attagene CIS-FACTORIAL HepG2 Assay for human Nuclear Factor Erythroid 2 Related Factor 2 (NFR2) response to Antioxidant Response Elements (ARE) (AID 2282992); conditions: HepG2 Attagene ARE/NRF2 reporter, transcription factor activity; actives raise or lower the signal
Summary of the method: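 Using transiently transfected HepG2 cells exposed for 24 h, reporter mRNA levels were determined by RT-PCR with fluorescent primer extension and capillary electrophoresis, analysed for gain or loss of signal against DMSO.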

[13] = ATG_Oct_MLP_CIS: Attagene CIS-FACTORIAL HepG2 Assay for human Octamer-Binding Transcription Factor (Oct) (AID 2282993); conditions: HepG2 Attagene cis-factorial Oct reporter, mRNA; actives raise or lower the signal
Summary of the method: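 HepG2 cells transiently transfected with cis-promoter-driven multiplexed reporter transcription units, dosed for 24 h. Reporter mRNA quantified by RT-PCR, fluorescent labelling, HpaI digestion and capillary electrophoresis; bidirectional fits versus DMSO baseline.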

[14] = ATG_M_32_TRANS: Attagene TRANS-FACTORIAL HepG2 Assay for M32 Transcription Factor (Internal Marker) (AID 2282984; active means hit-call score of the fitted dose curve at least 0.9, where 1 is the maximum); conditions: HepG2 Attagene TRANS M32 internal marker reporter
Summary of the method: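 Fluorescence-detected mRNA induction, HepG2 liver cells, 24 h after dosing. Multiple GAL4-UAS reporter units introduced by transient transfection; background-control endpoint analysed for gain of signal against DMSO.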

[15] = target: Nuclear receptor subfamily 4 group A member 2 (Homo sapiens) (UniProt P43354); assay: ATG_NURR1_TRANS: Attagene TRANS-FACTORIAL HepG2 Assay for human Nuclear Receptor Related Protein 1 (NURR1) (AID 2282985; active means hit-call score of the fitted dose curve at least 0.9, where 1 is the maximum); conditions: HepG2 Attagene TRANS reporter, mRNA readout
Sequence of Nuclear receptor subfamily 4 group A member 2 (Homo sapiens) (P43354 whole entry, looked up, the tested form may be a part): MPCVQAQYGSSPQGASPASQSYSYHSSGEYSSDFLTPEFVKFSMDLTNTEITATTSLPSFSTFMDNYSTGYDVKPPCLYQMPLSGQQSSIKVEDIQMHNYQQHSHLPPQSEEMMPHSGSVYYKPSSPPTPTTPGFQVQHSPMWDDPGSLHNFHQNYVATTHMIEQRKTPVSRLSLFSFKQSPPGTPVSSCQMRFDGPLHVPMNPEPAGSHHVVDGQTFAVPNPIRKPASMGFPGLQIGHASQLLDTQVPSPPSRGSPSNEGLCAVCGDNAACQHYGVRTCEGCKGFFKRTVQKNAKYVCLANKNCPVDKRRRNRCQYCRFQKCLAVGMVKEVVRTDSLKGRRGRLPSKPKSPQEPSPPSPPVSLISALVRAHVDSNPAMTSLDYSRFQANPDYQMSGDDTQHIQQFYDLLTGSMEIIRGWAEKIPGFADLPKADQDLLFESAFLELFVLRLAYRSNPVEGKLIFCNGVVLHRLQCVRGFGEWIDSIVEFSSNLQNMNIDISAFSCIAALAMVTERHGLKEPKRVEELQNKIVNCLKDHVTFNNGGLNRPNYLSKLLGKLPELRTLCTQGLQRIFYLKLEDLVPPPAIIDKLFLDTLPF
Summary of the method: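 Chimeric NR-Gal4 proteins were expressed in human HepG2 cells bearing GAL4-UAS reporter units, and induced reporter mRNA was quantified 24 h post-dosing by RT-PCR and capillary electrophoresis.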

[16] = target: Cellular tumor antigen p53 (Homo sapiens) (UniProt P04637); assay: ATG_p53_CIS: Attagene CIS-FACTORIAL HepG2 Assay for human p53 Transcription Factor (AID 2282994); conditions: HepG2 p53 cis-element reporter, Attagene mRNA; actives raise or lower the signal
Sequence of Cellular tumor antigen p53 (Homo sapiens) (P04637 whole entry, looked up, the tested form may be a part): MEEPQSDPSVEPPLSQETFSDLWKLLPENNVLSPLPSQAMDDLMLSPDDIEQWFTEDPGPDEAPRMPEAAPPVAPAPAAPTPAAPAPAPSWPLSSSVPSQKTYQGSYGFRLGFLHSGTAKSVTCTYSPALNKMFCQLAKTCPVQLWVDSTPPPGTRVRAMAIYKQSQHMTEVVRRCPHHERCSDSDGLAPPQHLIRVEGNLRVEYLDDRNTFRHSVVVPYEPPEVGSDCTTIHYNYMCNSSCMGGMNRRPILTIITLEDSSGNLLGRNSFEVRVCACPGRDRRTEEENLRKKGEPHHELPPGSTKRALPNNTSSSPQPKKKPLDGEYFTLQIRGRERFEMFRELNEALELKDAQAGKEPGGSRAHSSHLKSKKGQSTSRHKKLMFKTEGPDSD
Summary of the method: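 In HepG2 cells, reporter transcription units under cis-regulatory promoters were transiently introduced. Following 24 h treatment, RNA was processed to labelled, digested cDNA fragments read by capillary electrophoresis; fitting was bidirectional versus DMSO.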

[17] = BSK_3C_TissueFactor: BioMAP Diversity Plus: 3C Assay for Tissue Factor Biomarker Activity (AID 2282997); conditions: BioMAP 3C HUVEC, tissue factor biomarker readout; actives raise or lower the signal
Summary of the method: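 After a 24 h chemical exposure of primary human umbilical vein endothelial cells, Tissue Factor levels were quantified by ELISA.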

[18] = BSK_3C_uPAR: BioMAP Diversity Plus: 3C Assay for Urokinase-type plasminogen activator receptor (uPAR) Biomarker Activity (AID 2282998); conditions: BioMAP 3C HUVEC, uPAR biomarker ELISA; actives raise or lower the signal
Summary of the method: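 Human umbilical vein endothelial primary cells were exposed to test chemical for 24 h. Cell-surface uPAR was then quantified by ELISA, and responses were fitted bidirectionally against DMSO as negative control and baseline.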

[19] = BSK_3C_VCAM1: BioMAP Diversity Plus: 3C Assay for Vascular cell adhesion molecule 1 (VCAM1) Biomarker Activity (AID 2282999); conditions: BioMAP 3C HUVEC, VCAM1 ELISA, cytokine-stimulated; actives raise or lower the signal
Summary of the method: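 Vascular primary endothelium (human umbilical vein) was exposed to chemicals and assayed 24 h later. VCAM-1 levels came from ELISA, with DMSO serving as baseline for bidirectional fitting.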

[20] = BSK_4H_Eotaxin3: BioMAP Diversity Plus: 4H Assay for Eotaxin 3 Biomarker Activity (AID 2283000); conditions: primary human endothelial cells (HUVEC); actives raise or lower the signal
Summary of the method: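 Chemicals were added to human umbilical vein endothelium cultures, and Eotaxin-3 was quantified by ELISA at 24 h. Values were derived by bidirectional fitting with DMSO serving as negative control and activity baseline.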

Measured: AC50

Oc1ccc(Cl)cc1Cc1cc(Cl)ccc1O
active: [9] 5.83 µM | [12] 2.75 µM | [13] 7.99 µM
not listed: [14] | [15] | [16] | [17] | [18] | [19] | [20]
inactive: all other assays above

COc1ccc(-c2coc3cc(O)ccc3c2=O)cc1
not listed: [2] | [17] | [18] | [19] | [20]
inactive: all other assays above

C=C1[C@H]2CC[C@@H]3[C@H]2C(C)(C)CCC[C@]13C
inactive: [1] | [2] | [6] | [15] | [7] | [8] | [9] | [10] | [12] | [13] | [16]

NC(=O)NNC(N)=O
not listed: [2] | [4] | [6] | [17] | [18] | [19] | [20]
inactive: all other assays above

CCOC(=O)Cc1cccc2ccccc12
inactive: [1] | [3] | [4] | [14] | [7] | [8] | [9] | [10] | [12] | [13] | [16]

O=C1CCCN1CCO
not listed: [2] | [5] | [6] | [8] | [13] | [14]
inactive: all other assays above

CN(C)CCCN(C)C
inactive: [1] | [3] | [4] | [6] | [7] | [8] | [9] | [10] | [13] | [16]

CCCCCCCCCCCCCCCC(=O)OCC
inactive: [1] | [3] | [4] | [14] | [15] | [7] | [9] | [10] | [11] | [12] | [13]

CCCCCCCCCCCCCCCCCC#N
not listed: [2] | [4] | [17] | [18] | [19] | [20]
inactive: all other assays above

CC(C)(C)c1ccc(N)cc1
inactive: [1] | [3] | [4] | [5] | [14] | [15] | [7] | [9] | [10] | [12] | [13]

CC1(C)O[C@@H]2C[C@H]3[C@@H]4C[C@H](F)C5=CC(=O)C=C[C@]5(C)[C@@]4(F)[C@@H](O)C[C@]3(C)[C@]2(C(=O)CO)O1
inactive: [3] | [4] | [6] | [14] | [7] | [8] | [9] | [10] | [12] | [13]
active: [1] 0.0525 µM

CCCCC(CC)COC(=O)c1ccccc1O (stereo unspecified)
active: [17] 1.8 µM | [18] 17.9 µM | [20] 15.2 µM
not listed: [2] | [4]
inactive: all other assays above

O=C1CCC(=O)N1Cl
not listed: [2] | [3] | [16] | [17] | [18] | [19] | [20]
inactive: all other assays above

COc1cc(NC(=O)CC(C)=O)c(OC)cc1Cl
inactive: [1] | [3] | [4] | [15] | [7] | [8] | [9] | [10] | [12] | [13] | [16]

CC1(C)[C@H]2CC[C@]1(C)C(=O)C2
inactive: [1] | [3] | [6] | [14] | [7] | [8] | [9] | [10] | [11] | [12] | [16]

CC(=O)NS(=O)(=O)c1ccc(N)cc1
not listed: [2] | [5] | [14] | [15] | [17] | [18] | [19] | [20]
inactive: all other assays above

CC=CC(=O)N(CC)c1ccccc1C
not listed: [2] | [6] | [11] | [15] | [17] | [18] | [19] | [20]
inactive: all other assays above

Cc1ccc([N+](=O)[O-])cc1S(=O)(=O)O
active: [7] 191 µM | [10] 165 µM
inactive: [1] | [3] | [4] | [5] | [15] | [9] | [11] | [12] | [13] | [16]

CC(C)c1ccc(C#N)cc1
inactive: [1] | [3] | [7] | [8] | [9] | [10] | [11] | [12] | [13] | [16]

CCCCC/C=C\CCC=O
not listed: [2] | [5] | [6] | [13] | [17] | [18] | [19] | [20]
inactive: all other assays above

CC(=O)OCCC1CCCCC1
inactive: [1] | [3] | [4] | [6] | [7] | [8] | [9] | [10] | [11] | [12] | [13]
